This is an account of results in ChEMBL document CHEMBL2218924, “A broad activity screen in support of a chemogenomic map for kinase signalling research and drug discovery” (Biochem J, 2013).

The target of test [1] is Ephrin type-A receptor 4 (Homo sapiens) (UniProt P54764). Conditions: at 1 µM; call rule not given here.
Test [2] has the same target. Conditions: at 10 µM.
For test [3], the target named is Ephrin type-A receptor 5 (Homo sapiens) (UniProt P54756). As to conditions: at 1 µM.
Test [4] concerns the target T1, Ephrin type-A receptor 8 (Homo sapiens) (UniProt P29322).
T1 sequence (whole entry): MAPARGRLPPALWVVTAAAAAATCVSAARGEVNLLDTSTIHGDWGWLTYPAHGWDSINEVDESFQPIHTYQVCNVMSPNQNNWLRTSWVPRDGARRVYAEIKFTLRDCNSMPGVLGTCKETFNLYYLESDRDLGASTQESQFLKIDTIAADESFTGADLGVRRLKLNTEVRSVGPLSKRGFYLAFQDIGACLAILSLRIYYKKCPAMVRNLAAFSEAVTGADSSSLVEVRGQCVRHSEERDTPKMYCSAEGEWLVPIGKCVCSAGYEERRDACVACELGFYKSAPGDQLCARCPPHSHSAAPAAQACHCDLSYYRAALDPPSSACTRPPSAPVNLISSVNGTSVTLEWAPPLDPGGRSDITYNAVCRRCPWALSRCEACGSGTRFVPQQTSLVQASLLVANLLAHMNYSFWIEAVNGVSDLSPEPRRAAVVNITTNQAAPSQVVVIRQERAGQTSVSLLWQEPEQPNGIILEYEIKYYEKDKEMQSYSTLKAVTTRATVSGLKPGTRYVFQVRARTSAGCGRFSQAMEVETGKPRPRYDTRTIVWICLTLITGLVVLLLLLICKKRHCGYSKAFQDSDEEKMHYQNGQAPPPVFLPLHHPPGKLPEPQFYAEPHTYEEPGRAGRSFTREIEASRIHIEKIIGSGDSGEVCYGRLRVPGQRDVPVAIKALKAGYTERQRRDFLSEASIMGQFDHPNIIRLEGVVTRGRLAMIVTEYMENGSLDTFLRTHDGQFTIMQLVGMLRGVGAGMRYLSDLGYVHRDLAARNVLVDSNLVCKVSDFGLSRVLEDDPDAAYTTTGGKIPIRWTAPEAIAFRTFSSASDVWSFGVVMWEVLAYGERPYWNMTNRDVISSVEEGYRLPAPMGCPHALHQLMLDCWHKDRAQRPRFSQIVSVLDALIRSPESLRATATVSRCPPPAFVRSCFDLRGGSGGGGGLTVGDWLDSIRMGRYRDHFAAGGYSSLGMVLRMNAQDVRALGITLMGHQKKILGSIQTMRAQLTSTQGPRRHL
Conditions: at 10 µM.

Test [5] has as its target T2, Ephrin type-B receptor 1 (Homo sapiens) (UniProt P54762).
T2 sequence (whole entry): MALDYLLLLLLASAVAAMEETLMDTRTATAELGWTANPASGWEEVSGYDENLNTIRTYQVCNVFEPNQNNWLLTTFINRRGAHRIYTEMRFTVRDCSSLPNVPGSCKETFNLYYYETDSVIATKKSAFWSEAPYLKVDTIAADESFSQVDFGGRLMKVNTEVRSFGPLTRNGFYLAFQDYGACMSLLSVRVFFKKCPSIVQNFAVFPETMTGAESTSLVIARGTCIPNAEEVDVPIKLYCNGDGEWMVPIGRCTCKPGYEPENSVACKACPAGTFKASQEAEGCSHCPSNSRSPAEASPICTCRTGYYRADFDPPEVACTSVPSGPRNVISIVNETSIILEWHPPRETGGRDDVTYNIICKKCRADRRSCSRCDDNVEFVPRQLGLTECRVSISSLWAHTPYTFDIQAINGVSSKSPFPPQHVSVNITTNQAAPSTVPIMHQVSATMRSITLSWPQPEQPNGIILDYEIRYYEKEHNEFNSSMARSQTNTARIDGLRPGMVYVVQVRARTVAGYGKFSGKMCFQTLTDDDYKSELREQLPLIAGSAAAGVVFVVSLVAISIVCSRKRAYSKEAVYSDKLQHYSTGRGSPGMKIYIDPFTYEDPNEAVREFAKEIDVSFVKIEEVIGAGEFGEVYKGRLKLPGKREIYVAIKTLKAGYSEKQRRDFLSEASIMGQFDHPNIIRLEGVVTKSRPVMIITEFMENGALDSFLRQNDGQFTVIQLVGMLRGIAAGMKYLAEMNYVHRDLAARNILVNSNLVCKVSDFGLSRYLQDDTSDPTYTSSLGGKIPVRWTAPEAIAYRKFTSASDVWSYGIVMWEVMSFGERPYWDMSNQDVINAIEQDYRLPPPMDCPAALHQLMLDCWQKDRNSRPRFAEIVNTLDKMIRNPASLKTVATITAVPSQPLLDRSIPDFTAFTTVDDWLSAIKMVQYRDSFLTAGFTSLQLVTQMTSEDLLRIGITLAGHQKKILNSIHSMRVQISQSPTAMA
Conditions: at 1 µM.

Test [6] concerns the target T2, Ephrin type-B receptor 1 (Homo sapiens). Conditions: at 10 µM.
In test [7] the target is T3, Ephrin type-B receptor 2 (Homo sapiens) (UniProt P29323).
T3 sequence (whole entry): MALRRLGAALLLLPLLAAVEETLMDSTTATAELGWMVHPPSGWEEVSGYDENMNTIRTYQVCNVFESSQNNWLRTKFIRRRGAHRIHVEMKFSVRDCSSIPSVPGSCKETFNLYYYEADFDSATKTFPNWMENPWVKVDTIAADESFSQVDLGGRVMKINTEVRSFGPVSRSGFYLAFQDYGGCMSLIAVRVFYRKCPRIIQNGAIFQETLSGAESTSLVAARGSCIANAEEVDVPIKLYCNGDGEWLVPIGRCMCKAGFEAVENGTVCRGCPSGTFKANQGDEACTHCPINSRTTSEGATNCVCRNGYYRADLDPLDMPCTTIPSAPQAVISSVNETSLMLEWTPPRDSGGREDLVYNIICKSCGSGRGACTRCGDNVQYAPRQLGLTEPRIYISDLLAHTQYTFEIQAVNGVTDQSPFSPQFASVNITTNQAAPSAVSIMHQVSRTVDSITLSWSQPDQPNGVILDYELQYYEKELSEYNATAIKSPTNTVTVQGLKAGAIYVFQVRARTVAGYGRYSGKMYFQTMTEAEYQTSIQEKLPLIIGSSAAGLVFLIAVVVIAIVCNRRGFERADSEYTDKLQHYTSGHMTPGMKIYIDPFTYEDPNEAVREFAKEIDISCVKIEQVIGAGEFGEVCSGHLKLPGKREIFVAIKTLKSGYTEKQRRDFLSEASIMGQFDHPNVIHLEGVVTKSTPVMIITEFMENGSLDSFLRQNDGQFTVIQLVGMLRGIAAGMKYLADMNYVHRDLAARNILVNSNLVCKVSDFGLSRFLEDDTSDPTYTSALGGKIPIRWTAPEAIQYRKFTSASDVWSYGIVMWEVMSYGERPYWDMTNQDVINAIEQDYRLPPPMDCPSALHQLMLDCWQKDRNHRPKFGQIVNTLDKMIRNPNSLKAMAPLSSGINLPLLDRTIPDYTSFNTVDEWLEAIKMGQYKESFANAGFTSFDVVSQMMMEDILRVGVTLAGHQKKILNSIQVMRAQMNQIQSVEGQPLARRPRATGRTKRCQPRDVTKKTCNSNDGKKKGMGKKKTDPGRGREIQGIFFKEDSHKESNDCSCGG
As to conditions: at 1 µM.

The target in test [8] is T3, Ephrin type-B receptor 2 (Homo sapiens). As to conditions: at 10 µM.
The target of test [9] is T4, Ephrin type-B receptor 3 (Homo sapiens) (UniProt P54753).
T4 sequence (whole entry): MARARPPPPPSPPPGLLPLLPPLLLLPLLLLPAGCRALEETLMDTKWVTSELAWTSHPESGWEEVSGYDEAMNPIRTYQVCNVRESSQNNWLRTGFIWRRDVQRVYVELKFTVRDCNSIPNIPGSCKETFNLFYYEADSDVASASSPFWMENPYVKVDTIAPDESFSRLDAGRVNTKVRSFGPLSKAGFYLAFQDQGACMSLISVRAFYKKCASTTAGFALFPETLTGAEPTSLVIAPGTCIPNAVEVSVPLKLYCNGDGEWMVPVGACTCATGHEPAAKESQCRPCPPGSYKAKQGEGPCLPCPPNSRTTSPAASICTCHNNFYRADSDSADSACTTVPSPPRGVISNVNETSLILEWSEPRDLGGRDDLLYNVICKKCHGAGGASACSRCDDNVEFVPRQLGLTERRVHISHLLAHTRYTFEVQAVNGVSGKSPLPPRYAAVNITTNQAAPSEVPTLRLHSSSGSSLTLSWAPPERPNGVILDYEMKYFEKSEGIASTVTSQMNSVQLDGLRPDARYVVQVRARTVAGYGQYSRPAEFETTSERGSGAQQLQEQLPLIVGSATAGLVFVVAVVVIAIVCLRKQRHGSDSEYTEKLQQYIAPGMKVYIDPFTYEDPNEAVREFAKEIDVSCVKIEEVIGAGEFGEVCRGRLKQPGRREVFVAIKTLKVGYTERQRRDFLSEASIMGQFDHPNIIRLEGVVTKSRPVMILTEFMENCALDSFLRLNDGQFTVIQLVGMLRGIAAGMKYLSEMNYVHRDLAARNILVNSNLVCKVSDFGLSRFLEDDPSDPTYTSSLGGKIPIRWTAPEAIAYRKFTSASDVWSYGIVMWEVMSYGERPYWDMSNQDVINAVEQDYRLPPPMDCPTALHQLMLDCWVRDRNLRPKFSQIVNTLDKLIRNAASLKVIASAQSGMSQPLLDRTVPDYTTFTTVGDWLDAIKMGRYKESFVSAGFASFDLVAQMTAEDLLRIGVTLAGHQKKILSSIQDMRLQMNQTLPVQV
Conditions: at 1 µM.

Test [10] deals with T4, Ephrin type-B receptor 3 (Homo sapiens). Conditions: at 10 µM.
In test [11] the target is T5, Ephrin type-B receptor 4 (Homo sapiens) (UniProt P54760).
T5 sequence (whole entry): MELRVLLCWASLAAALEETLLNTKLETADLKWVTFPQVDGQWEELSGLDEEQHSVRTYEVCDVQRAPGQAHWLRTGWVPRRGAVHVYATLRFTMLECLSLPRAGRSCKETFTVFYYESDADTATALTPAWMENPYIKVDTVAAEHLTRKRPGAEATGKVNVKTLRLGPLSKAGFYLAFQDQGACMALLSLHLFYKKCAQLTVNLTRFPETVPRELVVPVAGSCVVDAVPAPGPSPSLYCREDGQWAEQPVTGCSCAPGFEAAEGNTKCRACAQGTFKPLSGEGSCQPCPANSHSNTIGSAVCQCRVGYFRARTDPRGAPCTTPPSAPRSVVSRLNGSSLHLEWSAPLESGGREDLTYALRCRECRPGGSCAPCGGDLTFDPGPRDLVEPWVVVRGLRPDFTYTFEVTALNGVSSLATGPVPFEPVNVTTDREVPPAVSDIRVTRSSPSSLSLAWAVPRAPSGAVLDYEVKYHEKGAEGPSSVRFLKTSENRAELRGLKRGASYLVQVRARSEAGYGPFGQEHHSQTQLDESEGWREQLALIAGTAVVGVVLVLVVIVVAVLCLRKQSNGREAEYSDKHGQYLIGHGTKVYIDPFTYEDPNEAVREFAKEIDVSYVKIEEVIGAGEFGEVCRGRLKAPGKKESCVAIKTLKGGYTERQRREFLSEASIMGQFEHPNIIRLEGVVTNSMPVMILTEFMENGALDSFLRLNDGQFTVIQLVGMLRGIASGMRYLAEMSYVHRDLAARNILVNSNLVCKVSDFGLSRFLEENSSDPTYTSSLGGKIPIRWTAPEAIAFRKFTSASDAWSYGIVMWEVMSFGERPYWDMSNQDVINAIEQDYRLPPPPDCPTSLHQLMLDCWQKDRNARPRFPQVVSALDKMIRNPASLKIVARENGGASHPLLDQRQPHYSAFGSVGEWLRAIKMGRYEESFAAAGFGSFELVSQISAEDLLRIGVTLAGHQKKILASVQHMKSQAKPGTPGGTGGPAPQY
Conditions: at 1 µM.

Test [12] addresses T5, Ephrin type-B receptor 4 (Homo sapiens). Conditions: at 10 µM.
Test [13] addresses Receptor tyrosine-protein kinase erbB-4 (Homo sapiens) (UniProt Q15303). Conditions: at 1 µM.
The target is the same in test [14]. As to conditions: at 10 µM.
The target of test [15] is Focal adhesion kinase 1 (Homo sapiens) (UniProt Q05397). Conditions: at 1 µM.

The structures appear in SMILES notation.

Sequence of Ephrin type-A receptor 4 (Homo sapiens) (P54764 whole entry): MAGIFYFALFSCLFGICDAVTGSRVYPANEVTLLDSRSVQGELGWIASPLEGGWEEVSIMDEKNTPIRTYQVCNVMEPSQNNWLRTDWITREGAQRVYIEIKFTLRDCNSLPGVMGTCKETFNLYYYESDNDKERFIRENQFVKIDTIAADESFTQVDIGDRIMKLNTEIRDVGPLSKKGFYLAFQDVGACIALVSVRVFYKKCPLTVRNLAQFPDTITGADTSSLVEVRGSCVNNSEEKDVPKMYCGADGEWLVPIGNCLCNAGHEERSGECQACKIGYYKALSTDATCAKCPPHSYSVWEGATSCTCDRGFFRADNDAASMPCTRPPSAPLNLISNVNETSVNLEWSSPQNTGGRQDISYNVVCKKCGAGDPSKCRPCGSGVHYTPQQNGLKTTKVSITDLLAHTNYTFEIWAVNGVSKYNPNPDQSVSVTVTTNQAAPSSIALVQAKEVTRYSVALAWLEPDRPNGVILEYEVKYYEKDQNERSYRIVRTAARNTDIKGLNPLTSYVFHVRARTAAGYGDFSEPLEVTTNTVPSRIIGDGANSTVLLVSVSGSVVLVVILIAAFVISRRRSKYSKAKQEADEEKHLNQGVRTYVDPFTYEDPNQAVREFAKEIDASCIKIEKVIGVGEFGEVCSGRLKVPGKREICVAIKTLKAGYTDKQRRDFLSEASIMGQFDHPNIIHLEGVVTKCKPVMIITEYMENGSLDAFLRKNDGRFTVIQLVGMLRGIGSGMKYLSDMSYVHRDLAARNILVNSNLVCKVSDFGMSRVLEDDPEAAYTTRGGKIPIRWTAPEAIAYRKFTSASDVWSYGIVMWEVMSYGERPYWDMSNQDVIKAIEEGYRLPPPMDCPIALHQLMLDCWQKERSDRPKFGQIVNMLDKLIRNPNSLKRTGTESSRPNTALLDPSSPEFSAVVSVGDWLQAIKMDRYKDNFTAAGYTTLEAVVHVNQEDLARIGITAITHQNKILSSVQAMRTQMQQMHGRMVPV
Sequence of Receptor tyrosine-protein kinase erbB-4 (Homo sapiens) (Q15303 whole entry): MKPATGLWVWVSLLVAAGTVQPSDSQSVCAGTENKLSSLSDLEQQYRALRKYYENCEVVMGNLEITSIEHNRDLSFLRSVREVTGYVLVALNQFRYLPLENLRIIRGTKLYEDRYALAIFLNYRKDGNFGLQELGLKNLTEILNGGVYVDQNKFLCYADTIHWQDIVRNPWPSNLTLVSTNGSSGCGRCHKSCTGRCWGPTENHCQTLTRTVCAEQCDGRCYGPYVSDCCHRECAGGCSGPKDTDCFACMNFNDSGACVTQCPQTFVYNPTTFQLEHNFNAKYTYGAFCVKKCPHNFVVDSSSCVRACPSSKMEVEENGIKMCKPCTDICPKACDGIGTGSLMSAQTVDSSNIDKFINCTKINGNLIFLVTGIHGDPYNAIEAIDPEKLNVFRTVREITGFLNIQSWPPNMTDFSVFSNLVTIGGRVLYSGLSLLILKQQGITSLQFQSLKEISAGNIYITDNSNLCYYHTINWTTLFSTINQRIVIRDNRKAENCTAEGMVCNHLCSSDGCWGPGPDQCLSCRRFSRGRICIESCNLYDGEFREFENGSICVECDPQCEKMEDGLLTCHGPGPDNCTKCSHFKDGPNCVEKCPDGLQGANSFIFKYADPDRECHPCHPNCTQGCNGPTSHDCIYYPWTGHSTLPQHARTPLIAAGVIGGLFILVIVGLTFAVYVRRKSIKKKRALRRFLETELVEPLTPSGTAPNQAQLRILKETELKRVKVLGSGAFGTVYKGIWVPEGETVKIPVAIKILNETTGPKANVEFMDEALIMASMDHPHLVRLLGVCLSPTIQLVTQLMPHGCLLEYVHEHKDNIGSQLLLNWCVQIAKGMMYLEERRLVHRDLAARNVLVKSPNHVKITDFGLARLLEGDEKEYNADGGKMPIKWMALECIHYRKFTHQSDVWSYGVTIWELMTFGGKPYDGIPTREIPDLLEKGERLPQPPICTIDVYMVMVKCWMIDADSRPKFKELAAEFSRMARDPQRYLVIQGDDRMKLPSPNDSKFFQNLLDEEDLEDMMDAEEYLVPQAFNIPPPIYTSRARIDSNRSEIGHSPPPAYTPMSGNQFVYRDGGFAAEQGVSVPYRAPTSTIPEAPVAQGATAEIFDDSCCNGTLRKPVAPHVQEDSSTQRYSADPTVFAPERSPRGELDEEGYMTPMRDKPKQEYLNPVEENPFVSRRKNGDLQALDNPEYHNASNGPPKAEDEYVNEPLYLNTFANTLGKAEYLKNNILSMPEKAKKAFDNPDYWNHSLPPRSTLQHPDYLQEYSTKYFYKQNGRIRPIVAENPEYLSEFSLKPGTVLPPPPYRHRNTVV
Sequence of Ephrin type-A receptor 5 (Homo sapiens) (P54756 whole entry): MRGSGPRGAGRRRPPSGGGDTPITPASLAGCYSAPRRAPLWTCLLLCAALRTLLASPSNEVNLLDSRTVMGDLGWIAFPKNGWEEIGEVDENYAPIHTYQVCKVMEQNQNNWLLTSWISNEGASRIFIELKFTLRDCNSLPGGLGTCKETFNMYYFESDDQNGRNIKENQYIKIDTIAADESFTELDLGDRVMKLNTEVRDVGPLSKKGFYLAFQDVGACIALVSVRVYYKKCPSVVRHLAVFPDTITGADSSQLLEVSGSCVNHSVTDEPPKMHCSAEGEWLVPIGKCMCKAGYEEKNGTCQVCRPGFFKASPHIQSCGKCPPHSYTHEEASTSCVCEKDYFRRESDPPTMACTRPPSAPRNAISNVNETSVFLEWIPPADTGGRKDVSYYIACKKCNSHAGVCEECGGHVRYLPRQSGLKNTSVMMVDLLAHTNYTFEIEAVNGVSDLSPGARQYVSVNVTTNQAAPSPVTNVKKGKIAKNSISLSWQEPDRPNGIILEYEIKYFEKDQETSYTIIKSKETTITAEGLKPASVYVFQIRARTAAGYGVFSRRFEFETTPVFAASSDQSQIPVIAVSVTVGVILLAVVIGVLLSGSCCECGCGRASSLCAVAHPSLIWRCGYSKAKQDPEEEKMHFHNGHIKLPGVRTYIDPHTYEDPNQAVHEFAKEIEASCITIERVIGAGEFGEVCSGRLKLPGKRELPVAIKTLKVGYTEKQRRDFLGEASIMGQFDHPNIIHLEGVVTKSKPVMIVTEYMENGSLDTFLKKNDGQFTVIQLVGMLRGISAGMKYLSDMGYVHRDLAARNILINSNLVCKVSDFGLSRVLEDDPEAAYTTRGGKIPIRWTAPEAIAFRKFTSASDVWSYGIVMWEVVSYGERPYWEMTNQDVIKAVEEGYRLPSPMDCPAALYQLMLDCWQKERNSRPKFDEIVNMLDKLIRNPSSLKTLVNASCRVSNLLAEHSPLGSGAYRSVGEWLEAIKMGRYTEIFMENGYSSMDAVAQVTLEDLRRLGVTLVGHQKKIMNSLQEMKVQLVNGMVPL
Sequence of Focal adhesion kinase 1 (Homo sapiens) (Q05397 2-1052 limits assumed): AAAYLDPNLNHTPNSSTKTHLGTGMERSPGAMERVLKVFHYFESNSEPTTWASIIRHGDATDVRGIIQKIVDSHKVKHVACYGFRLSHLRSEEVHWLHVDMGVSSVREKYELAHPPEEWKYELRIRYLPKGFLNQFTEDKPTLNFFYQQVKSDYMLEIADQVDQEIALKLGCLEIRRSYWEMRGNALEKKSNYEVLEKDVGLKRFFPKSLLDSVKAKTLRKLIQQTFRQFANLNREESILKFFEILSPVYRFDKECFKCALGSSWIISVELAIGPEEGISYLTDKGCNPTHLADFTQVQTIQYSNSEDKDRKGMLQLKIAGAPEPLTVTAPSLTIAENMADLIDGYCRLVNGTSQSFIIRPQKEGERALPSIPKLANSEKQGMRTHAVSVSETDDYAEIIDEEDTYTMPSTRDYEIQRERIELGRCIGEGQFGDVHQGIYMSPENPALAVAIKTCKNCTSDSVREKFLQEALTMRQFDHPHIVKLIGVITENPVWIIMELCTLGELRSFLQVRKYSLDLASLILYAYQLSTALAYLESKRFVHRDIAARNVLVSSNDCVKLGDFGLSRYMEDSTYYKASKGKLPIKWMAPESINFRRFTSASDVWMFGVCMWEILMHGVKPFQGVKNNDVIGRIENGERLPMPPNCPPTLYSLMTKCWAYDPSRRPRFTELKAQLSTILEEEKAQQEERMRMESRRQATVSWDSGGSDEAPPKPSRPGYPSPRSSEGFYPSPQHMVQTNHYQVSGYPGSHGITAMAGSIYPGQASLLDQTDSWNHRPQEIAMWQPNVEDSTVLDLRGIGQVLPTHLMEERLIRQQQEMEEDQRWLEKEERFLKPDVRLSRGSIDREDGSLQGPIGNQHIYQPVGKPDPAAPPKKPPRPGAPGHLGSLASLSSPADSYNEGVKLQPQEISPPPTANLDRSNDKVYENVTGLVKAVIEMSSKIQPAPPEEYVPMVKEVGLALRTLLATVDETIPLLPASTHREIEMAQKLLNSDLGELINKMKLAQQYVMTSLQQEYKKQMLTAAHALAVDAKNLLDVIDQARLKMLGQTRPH

With `O=C1Nc2ccc(Br)cc2/C1=C\c1cc2c([nH]1)CCCC2`, the residual activity in test [1] came out at 106%; in test [2], 103%; in test [3], 110%; in test [4] it was 101%; in test [5], 101%; in test [6], 107%. Also, the residual activity in [7] was 111%; in test [8], 115%; in test [9] it was 114% (inactive); in test [10] it was 117%; in [11] it was 118%; in test [12] it was 132%. The residual activity in test [13] came to 109%; in test [14], 106%; in test [15] it was 78%.

In general, residual activity refers to the signal under treatment as a percentage of the control signal.
